Records with an inconclusive call do not appear. Activity calls are given as the source filed them. Rule for the calls: active = hit-call score of the fitted dose curve at least 0.9, where 1 is the maximum; inconclusive = response in the unintended direction; inactive = score below 0.9.

AC50 and outcome data for 40 compounds are collected here from PubChem BioAssay (EPA / NIEHS).

Read-out in the assay: Cytochrome P450 2B6 (Homo sapiens) (UniProt P20813)
The assay is described as follows: CLD_CYP2B6_6hr: CellzDirect (CLD) Gene Expression Assay for xenobiotic metabolism (CYP2B6) at 6 hours (AID 2283677).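 Note: actives raise CYP2B6 transcript above DMSO baseline so AC50 marks an inducer.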 As for the experimental part: CLD_6hr is a cell-based, multiplexed-readout assay that uses hepatocyte, a human liver primary cell, with measurements taken at 6 hours after chemical dosing in a 96-well plate.CLD_CYP2B6_6hr is one of 16 assay component(s) measured or calculated from the CLD_6hr assay. It is designed to make measurements of mRNA induction, a form of inducible reporter, as detected with chemiluminescence signals by Quantitative Nuclease Protection Assay (qNPA) technology.Data from the assay component CLD_CYP2B6_6hr was analyzed at the endpoint, CLD_CYP2B6_6hr, in the positive analysis fitting direction relative to DMSO as the negative control and baseline of activity. Using a type of inducible reporter, gain-of-signal activity can be used to understand changes in the reporter gene as they relate to the gene CYP2B6. Furthermore, this assay endpoint can be referred to as a primary readout. To generalize the intended target to other relatable targets, this assay endpoint is annotated to the cyp intended target family, where subfamily is xenobiotic metabolism.
Human hepatocyte cultures were treated daily for two consecutive days with fresh dosing solutions containing appropriate concentrations of the 320 ToxCast chemicals (chemical identities were blinded to CellzDirect and other ToxCast collaborators), vehicle control (0.2% DMSO), and positive control inducers as summarized in Table 1. Due to the large number of treatment groups and chemicals examined, the ToxCast chemicals were divided into two groups (spanning two independent cultures of hepatocytes from separate donor preparations (Hu778: ToxCast plates 1 and 2; Hu776: ToxCast plates 3 and 4). Each preparation of human hepatocyte cultures was treated with respective vehicle control, medium only control, set of six positive controls/reference chemicals for the five hepatic receptor pathways, and a subset of eight of the ToxCast chemicals (indoxacarb, pyrithiobac-sodium, norflurazon, cyhalofop-butyl, methomyl, thiram, acetochlor, and propiconazole). These replicate data, coupled with internal replicates designed within the blinded ToxCast chemical library, provided additional data to evaluate interindividual differences between hepatocyte preparations and their potential impact on chemical profiles.Cell morphology and integrity were evaluated using phase-contrast microscopy as an indicator of hepatocyte cell health (Tyson & Green, 1987). Cultures for each treatment group (i.e., media, vehicle [0.2% DMSO], positive control inducers [multiple concentrations], and the ToxCast chemicals [multiple concentrations]) were observed and cell morphology was assessed relative to vehicle control cultures at each harvest time point (0, 6, 24, or 48 h). […] Images were evaluated at the conclusion of the study to assess changes in cell integrity and account for the effects of chemical exposure on uncharacteristic changes in concentration-dependent gene expression profiles. The results from these determinations of apparent cytotoxicity were annotated (yes/no) alongside the corresponding qNPA data for reference.At the conclusion of each treatment period, hepatocyte cultures (96-well) were washed with 1 volume of HBSS, lysed by addition of 25 ul ArrayPlate lysis buffer (HTG, Tucson, AZ), and 70 ul/well of Denaturation Oil, denatured by incubation at 95C for 10 min, and frozen at approximately -70C until analysis by nuclease protection assay (qNPA) (Roberts et al., 2007). For qNPA analysis, cell lysates were thawed at 50C for approximately 30 min, qNPA probes were added, and samples were incubated at 95C for 10 min to begin the detection process by denaturing the target RNA, dissociating the duplexes and secondary structure hybridization. At the conclusion of the hybridization period, S1 nuclease reagent was added to each sample to digest all nonprotected nucleotides at 50C for 60-90 min. […]
Usually AC50 stands for the concentration at which the activity in the assay is half-maximal. As to `CSc1nc(NC(C)C)nc(NC(C)C)n1`, the AC50 is 4.01 µM (active).
Consider `CCc1cccc(CC)c1N(COC)C(=O)CCl`, for which the AC50 is 2.58 µM (active).
Turning to `COc1cc(OC)nc(Sc2cccc(Cl)c2C(=O)O)n1`, the compound was called inactive.
In the case of `CC(=NC#N)N(C)Cc1ccc(Cl)nc1`, the result was inactive.
Take `CCOP(=O)(OCC)Oc1cc(C)nc(C(C)C)n1`: the AC50 was 20 µM (active).
Take `CCC(=O)Nc1ccc(Cl)c(Cl)c1`: the concentration at half-maximal activity (AC50) was 7.9 µM (active).
Still for that read-out and setting: under `CC(COc1ccc(Oc2ccccc2)cc1)Oc1ccccn1` (stereo not given) stands 3.97 µM (active); under `CCCSP(=O)(OCC)SCCC`, 0.374 µM (active).
With `S=C1NCCN1`, the call was inactive.
As for `C#CCC1=C(C)C(OC(=O)C2C(C=C(C)C)C2(C)C)CC1=O` (stereo not given), the half-maximal activity concentration (AC50) is 1.08 µM (active).
For `CCOP(=S)(OCC)Oc1cc(C)nc(C(C)C)n1`, the AC50 was 1.96 µM (active).
As for `CC(C)N(C(=O)SCC(Cl)=C(Cl)Cl)C(C)C`, the AC50 is 5.4 µM (active).
Turning to `C[Si](Cn1cncn1)(c1ccc(F)cc1)c1ccc(F)cc1`, the half-maximal activity concentration (AC50) was 32.4 µM (active).
Regarding `CCOP(=S)(OCC)SCCSCC`, the concentration at half-maximal activity (AC50) was 14.1 µM (active).
In the case of `CCC(CC)Nc1c([N+](=O)[O-])cc(C)c(C)c1[N+](=O)[O-]`, the AC50 was 3.47 µM (active).
Consider `CN(C)[C@@H]1C(=O)C(C(N)=O)=C(O)[C@@]2(O)C(=O)C3=C(O)c4c(O)cccc4[C@@](C)(O)[C@H]3[C@H](O)[C@@H]12`, for which the compound was called inactive.
`Cc1cc(C2CC2)nc(Nc2ccccc2)n1`: the AC50 was 1.58 µM (active).
On to `CC1=NNC(=O)N(/N=C/c2cccnc2)C1`, for which the compound was classed as inactive.
With `CN(C)NC(=O)CCC(=O)O`, the call was inactive.
As to `CSC1=N[C@@](C)(c2ccccc2)C(=O)N1Nc1ccccc1`, the AC50 was 1.88 µM (active).
As for `CNc1cnn(-c2cccc(C(F)(F)F)c2)c(=O)c1Cl`, the AC50 is 8.33 µM (active).
For the compound `COP(=O)(OC)OC(Br)C(Cl)(Cl)Br` (stereo not given), the compound was classed as inactive.
Turning to `CCC(=NOC/C=C/Cl)C1=C(O)CC(C2CCOCC2)CC1=O` (stereo not given), the compound was called inactive.
As to `CC(C)[C@H](C(=O)O[C@H](C#N)c1cccc(Oc2ccccc2)c1)c1ccc(Cl)cc1`, the concentration at half-maximal activity (AC50) is 3.42 µM (active).
For the compound `O=C(O)c1cc(Oc2ccc(C(F)(F)F)cc2Cl)ccc1[N+](=O)[O-]`, the compound was called inactive.
As for `CCOP(=S)(Oc1cnc(C(C)(C)C)nc1)OC(C)C` (stereo not given), the AC50 was 0.47 µM (active).
Turning to `CNC(=O)ON=C(SC)C(=O)N(C)C`, the compound was called inactive.
For the compound `C[N+]1(C)CCCCC1`, the outcome was inactive.
Take `CCCSP(=O)(OCC)Oc1ccc(Br)cc1Cl` (stereo not given): the half-maximal activity concentration (AC50) is 3.75 µM (active).
As for `N#CSCSC#N`, the result was inactive.
In the case of `CCOP(=O)(NC(C)C)Oc1ccc(SC)c(C)c1` (stereo not given), the AC50 is 3.13 µM (active).
For `CCOP(=O)(SC(C)CC)N1CCSC1=O` (stereo not given), the AC50 is 3.89 µM (active).
In the case of `CSc1nnc(C(C)(C)C)c(=O)n1N`, the half-maximal activity concentration (AC50) was 10.9 µM (active).
With `CCCOc1nn(C(=O)NS(=O)(=O)c2ccccc2C(=O)OC)c(=O)n1C`, the compound was called inactive.
`O=[N+]([O-])c1cc(C(F)(F)F)c(Cl)c([N+](=O)[O-])c1Nc1ncc(C(F)(F)F)cc1Cl`: the compound was classed as inactive.
For `CN(C)C(=O)Nc1cccc(C(F)(F)F)c1`, the call was inactive.
With `CCOP(=S)(OCC)OC(Cl)C(Cl)(Cl)Cl` (stereo not given), the concentration at half-maximal activity (AC50) is 0.833 µM (active).
With `CCOC(=O)CC(SP(=O)(OC)OC)C(=O)OCC` (stereo not given), the half-maximal activity concentration (AC50) is 14.4 µM (active).
As to `FC(F)C(F)(F)OCC(Cn1cncn1)c1ccc(Cl)cc1Cl` (stereo not given), the AC50 is 1.12 µM (active).
`CNC(=O)ON=C(C)SC`: the call was inactive.
